This is one part of a sample in which hits are shown more often than they occur.
ASM inhibitor: human S-ASM enzyme inhibition; P17405; placental ASM, HMU-PC fluorogenic substrate, 60 min; Potency, µM (series often up to 57.5 µM), actives largely listed as inhibitors; 340,000 compounds, 0.006% hits
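Fluorogenic HMU-PC substrate (9 uM final) is turned over by placental ASM in 60 min at 37 C after a 10 min compound preincubation. Reaction ended by alkaline stop (pH 10), with fluorescence read at 386/447 nm.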
mIDH1 inhibitor: human IDH1 R132H inhibition; AID 602179; 390,000 compounds, 0.093% hits; O75874; IDH1-R132H enzyme, NADPH consumption, diaphorase/resazurin fluorescence; Potency, µM (titrated, usually from 76.6 µM), most hits filed as inhibitors; note: nearly all actives have a fitted effect of over 65% in size
Target sequence (O75874 whole entry R132H, stated change not applied): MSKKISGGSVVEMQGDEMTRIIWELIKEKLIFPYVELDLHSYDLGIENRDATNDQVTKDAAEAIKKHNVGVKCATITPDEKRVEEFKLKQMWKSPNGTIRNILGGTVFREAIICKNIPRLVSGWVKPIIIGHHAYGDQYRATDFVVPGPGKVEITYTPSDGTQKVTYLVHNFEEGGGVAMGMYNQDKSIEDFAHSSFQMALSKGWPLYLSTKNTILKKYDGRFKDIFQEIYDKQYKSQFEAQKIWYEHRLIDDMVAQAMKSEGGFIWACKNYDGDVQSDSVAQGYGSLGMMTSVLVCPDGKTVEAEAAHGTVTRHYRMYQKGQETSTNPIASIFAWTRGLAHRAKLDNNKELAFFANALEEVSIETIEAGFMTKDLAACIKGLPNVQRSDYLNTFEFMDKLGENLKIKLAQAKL
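IDH1-R132H (0.5 ug/mL) preincubated 30 min with compound, then NADPH (0.016 mM) and alpha-KG (2 mM) added; 80 min at RT, pH 7.5. Remaining NADPH coupled via diaphorase/resazurin to fluorescence (540/590 nm); concentration-response curves normalized to no-enzyme control.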
RGS4 inh: blocks human RGS4-accelerated GTP hydrolysis. P49798. Transcreener GDP fluorescence polarization, RGS4-accelerated GTP hydrolysis. Potency, µM (series often up to 114 µM), hits mostly inhibitors. 390,000 compounds, 0.039% hits. AID 504845; note: nearly all actives have a fitted effect of over 75% in size
Target sequence (P49798 whole entry, looked up): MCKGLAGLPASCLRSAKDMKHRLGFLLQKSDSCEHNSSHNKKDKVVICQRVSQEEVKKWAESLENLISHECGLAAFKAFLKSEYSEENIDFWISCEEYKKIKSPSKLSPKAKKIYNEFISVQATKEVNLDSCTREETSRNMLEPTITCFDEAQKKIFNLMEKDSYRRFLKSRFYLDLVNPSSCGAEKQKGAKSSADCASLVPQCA
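MLSMR compounds (23 nl, pin-transferred) preincubated 10 min at room temperature with a 500nM (2x) first reagent, then RGS4 at 900nM (2x) plus Transcreener GDP mix added; fluorescence polarization (620/688 nm) read before and after 90 min at 30 °C.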
ClpP mod: qHTS Assay for Activators of ClpP | AID 651965, 2013 | ATP-dependent Clp protease proteolytic subunit (Bacillus subtilis (strain 168)), P80244 | 340,000 compounds, 1.9% hits | purified B. subtilis ClpP, FRET peptide cleavage, 20 min | Potency, µM (doses to about 57.5 µM); active = well fitted falling curve with a large enough effect; inconclusive = small, poorly fitted or top-dose-only effect; inactive = no such curve, though single readings can be large or run the other way; note: the source files actives as falling curves though it sought activators and does not explain the sign; nearly all actives have a fitted effect of over 65% in size
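Buffer: 100 mM Tris/HCl pH8, 100 mM KCl, 0.05% low protease BSA, 2.5% glycerol, 0.01% Tween-20. ClpP 10 microg/mL final; 20 min RT; delta FRET normalized to ADEP and DMSO controls.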
Mito fusion yeast: mitochondrial division inhibition or fusion activation | S. cerevisiae fusion-defective mutant growth rescue, CellTiterGlo 48 h | Potency, µM (highest dose often 46.1 µM), hits mostly activators | 320,000 compounds, 0.23% hits | AID 485298; note: nearly all actives have a fitted effect of over 45% in size
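Luminescent cell viability in 1536-well qHTS format served as the measure of rescued growth in ts fusion-mutant S. cerevisiae cultured on non-fermentable YPEG for 48 hours at 37C.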
LDHA block: LDHA (human) enzyme inhibition; AID 1347041; activity change, % (values are at about 110 or 230 µM); purified LDHA, NADH/diaphorase-resazurin fluorescence; stronger effect = lower value; 480,000 compounds, 0.15% hits; in the data active = activity change below about -30%; inconclusive = mostly about -25% to -30%
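Enzyme activity of human lactate dehydrogenase 5 (2 nM; 0.06 mM NADH, 0.2 mM pyruvate, 5 min, RT) is measured via a resazurin/diaphorase fluorescence readout of residual NADH.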
A number is an active result; i = inactive; ? = inconclusive; nt = no result given; [ ] = another dose, or the depositor's remark. Unless noted, calls come from the whole dose curve; as a rule, active = well fitted curve in the direction sought with a large enough effect; inconclusive = small, poorly fitted or top-dose-only effect, or another doubt; inactive = no such curve, though single readings can be large; an effect the other way counts as inactive or inconclusive.

SMILES | ASM inhibitor | mIDH1 inhibitor | RGS4 inh | ClpP mod | Mito fusion yeast | LDHA block
CC(C)C[C@H](NC(=O)OC(C)(C)C)C(=O)N/N=C/C1=Cc2ccccc2OC1C (stereo not given in full) | i | i | i | 28.2µM | i | i
Cn1c(-c2ccccc2)c(C(=O)CCl)c2ccccc21 | i | i | i | nt | i | i
O=C(Nc1ccc(Cl)c(-c2nc3cc(Cl)ccc3o2)c1)c1cc2ccccc2o1 | nt | nt | i | ? | nt | i
N#Cc1c(N)nc(SCC(=O)NC2CCCCC2)c(C#N)c1-c1ccc(Cl)cc1 | i | i | i | 28µM | i | i
CCc1nc2c(c(SC)nn2-c2ccccc2)c(N)c1C(=O)OC | i | i | i | 32µM | i | i
CCCCCCCC(=O)N/N=C/c1ccc([N+](=O)[O-])o1 | i | i | i | i | 20µM | i
CC1=CC(C)(C)Nc2ccc(OC(=O)CN3C(=O)c4ccccc4C3=O)cc21 | i | i | i | 25µM | i | i
CC(N)(Cc1ccc(O)c(O)c1)C(=O)O (stereo not given) | nt | nt | 11µM | nt | i | nt
O=C(COc1ccccc1)Nc1ccc(-c2ccc(N3CCOCC3)nn2)cc1 | i | i | i | 16µM | i | i
CCOC(=O)c1[nH]c2ccc(OC)cc2c1NC(=O)OC | i | i | i | 28µM | i | i
O=C(NCc1ccccc1)Nc1cccc2ccccc12 | i | i | i | i | i | i
CC(C)(C)c1ccc(C(=O)NC2CCN(Cc3ccccc3)CC2)cc1 | i | i | i | i | 35µM | i
O=C(Nc1cc(Cl)ccc1N1CCOCC1)c1ccco1 | i | i | i | i | i | i
Cc1ccc2oc(-c3ccccc3)nc2c1 | i | i | i | 14µM | i | i
COc1cc2ccccc2cc1C(=O)OCC(=O)c1c(N)n(C)c(=O)n(C)c1=O | i | i | i | 31.6µM | i | i
CC(=O)N1CCN(c2nc(CC(C)C)c3c(c2C#N)CCC3)CC1 | i | i | i | i | i | i
CC(=O)Nc1ccc(S(=O)(=O)c2c(N)n(CCN3CCOCC3)c3nc4ccccc4nc23)cc1 | i | i | i | 31.6µM | i | i
CCOC(=O)c1c(NC(C)=O)sc2c(OCc3ccc(F)cc3)c(Br)ccc12 | nt | nt | nt | nt | nt | i
Cc1cccn2c(=O)c3cc(C(=O)N(C)C)n(C)c3nc12 | i | i | i | 16µM | i | i
O=C(Cc1c[nH]c2ccccc12)NC1CCCCCC1 | nt | nt | nt | nt | nt | i
CC(=O)Nc1ccc(Nc2nc3c(S(=O)(=O)c4cc(C)ccc4C)nnn3c3ccsc23)cc1 | nt | i | i | i | nt | i
COC(=O)c1[nH]c2ccc(C)cc2c1NC(=O)CCN1CCN(Cc2ccc3c(c2)OCO3)CC1 | i | i | i | 20µM | i | i
COc1ccc(OC)c(NC(=O)Cn2c(=O)n(Cc3ccco3)c(=O)c3cc(OC)c(OC)cc32)c1 | nt | i | i | i | nt | i
O=C(CSc1nc(-c2ccccc2)[nH]c1-c1ccc(F)cc1)NC1CCCC1 | nt | i | i | ? | nt | i
COc1cccc(-c2nc(SCC(=O)NCC3CCCO3)c(-c3ccc(C)cc3)[nH]2)c1 (stereo not given) | nt | i | i | ? | nt | i
SMILES | ASM inhibitor | mIDH1 inhibitor | RGS4 inh | ClpP mod | Mito fusion yeast | LDHA block
Fc1ccc(N2N=C(c3cccs3)CC2c2ccccc2)cc1 (stereo not given) | i | i | i | nt | i | i
CC(C)CCN(CCC(C)C)C(=O)Cc1c(O)c2ccccc2[nH]c1=O | i | i | i | i | i | i
Cc1cc(C)nc(N/C(=N\S(=O)(=O)Cc2ccccc2)Nc2ccccc2Br)n1 | i | i | i | i | 22µM | i
C/C(=N\NC(=O)CCc1ccccc1)c1ccc(C)cc1C | nt | nt | nt | nt | nt | i
CCOc1ccc(-n2nc(CO)c(C(=O)NCc3ccc(Cl)cc3)n2)cc1 | nt | i | i | 7.1µM | nt | i
CCOC(=O)c1c(CN2CCCCC2)oc2ccc(O)cc12 | i | i | i | 28µM | i | i
COc1ccccc1NC(=O)Cn1c(=O)n(Cc2ccco2)c(=O)c2oc3ccccc3c21 | nt | i | i | 31.6µM | nt | i
CSc1cccc(Nc2cc(C(=O)NCCCN(Cc3ccccc3)C(C)C)c3ccccc3n2)c1 | nt | i | i | 35µM | nt | i
COc1cc(-c2cc(-c3ccccc3)nc(SCC(=O)Nc3nccs3)c2C#N)cc(OC)c1OC | i | i | i | 25µM | i | i
CCCCNC(=O)c1cc2c(=O)n3cccc(C)c3nc2n1C | nt | nt | nt | nt | i | nt
O=C(/C=C/c1ccc(Cl)c(Cl)c1)c1ccc(OC(F)F)cc1OC(F)F | nt | nt | nt | nt | nt | i
CCOC(=O)c1nn(-c2cccc(Cl)c2)c2nc(CC(C)C)c(C#N)c(=O)n12 | i | i | i | i | i | i
O=C(c1ccc2c(c1)OCO2)N(Cc1ccco1)C1(C(=O)NC2CCCC2)CCCCC1 | nt | nt | nt | nt | nt | i
CCc1ccc(S(=O)(=O)c2nnn3c2nc(NCc2ccc(F)cc2)c2sccc23)cc1 | nt | nt | nt | nt | nt | i
COc1cccc2[nH]c3c(N4CCC(C)CC4)ncnc3c12 | i | i | i | 14µM | i | i
CC1Cn2c(nc3sc4c(c3c2=O)CCC4)N1CCO (stereo not given) | i | i | i | 18µM | i | i
Cc1ccccc1NS(=O)(=O)c1ccc(OCC(=O)N2CCCC2)cc1 | i | i | ? | 28.2µM | i | i
CS(=O)(=O)/C(C#N)=C/c1c(-c2ccccc2)nc2n1CCS2 | i | i | i | i | i | i
CC1(C)NC(=O)N(CC(O)CNC23CC4CC(CC(C4)C2)C3)C1=O (stereo not given) | i | i | i[11.4 µM] | 28µM | i | i
CCC1(C)Cc2ccccc2-c2nc(NCCCO)n(-c3ccccc3)c(=O)c21 (stereo not given) | i | i | i | 3.5µM | i | i
Cc1ccccc1C=Nc1ccccc1C(N)=O | i | i | i | 28.2µM | i | i
CCNC(=O)c1cccc(NC(=O)c2cc(C3CC3)nc3c2cnn3C(C)C)c1 | i | i | i | nt | i | i
O=C(c1cn(-c2ccccc2)nc1-c1ccncc1)N1CCCCC1 | i | i | i | ? | i | i
CC(=O)N1CCC2(CC1)CC(=O)c1cc(OCC(=O)N3CCCC3)ccc1O2 | i | i | i | i | i | i
Cc1nn(CCc2nnc(Nc3ccn(Cc4ccccc4Cl)n3)s2)cc1Br | nt | nt | nt | nt | nt | i
O=C(O)c1nn(CC(=O)N2CCCCCCC2)c(=O)c2ccccc12 | nt | nt | nt | nt | nt | i
Cc1oc2ccc(OCc3c(Cl)cccc3Cl)cc2c1C(=O)O | nt | nt | nt | nt | nt | i
CN(Cc1ccc(Cl)c(Cl)c1)C(=O)c1cc2ccccc2oc1=O | nt | nt | nt | nt | nt | i
COc1ccc(CC(=O)Nc2ccc(-c3nc4cc(C)ccc4o3)c(O)c2)cc1OC | i | i | ? | 35µM | i | i
Cc1ccccc1Nc1nc(-c2cc3cc(Cl)ccc3oc2=O)cs1 | nt | nt | nt | nt | nt | i

Source: PubChem
